A selection: hits, their analogues and other compounds. The true share with any hit is near 6.8%.
Tcruzi prolif: T. cruzi proliferation inhibition; inhibition, % at 8.34 µM; T. cruzi beta-gal in NIH3T3, GalScreen luminescence, 90 h; actives 5.9% (n = 77,000); AID 624255;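 active = mean inhibition above about 93%, with at least 55% of replicates each passing it, limit read from the data, passing the limit was not always enough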
C diff HTS: C. difficile growth inhibition; Clostridium difficile clinical isolate growth, OD600, 24 h; hits give low values; growth activity, negative = inhibition, % at 16 µg/mL (by protocol); actives 0.25% (n = 86,000); AID 1259249;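 active = mean growth activity at or below -80% and every replicate also at or below -80%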;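 note: 0% = DMSO wells and -100% = levofloxacin 16 µg/mL wells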
Pf Dd2 growth: P. falciparum Dd2 growth inhibition; AID 1159554; actives 2.3% (n = 94,000); activity change, % at 10 µM; SYBR Green, 72 h; hits give low values; in the data active = activity change below about -80%
* marks the source's active call; other numbers are inactive results; . = not tested or not shown.

SMILES | Tcruzi prolif | C diff HTS | Pf Dd2 growth
CO[C@@H]1CN(C)C(=O)c2ccc(NC(=O)C3CCCC3)cc2OC[C@@H](C)N(Cc2nccs2)C[C@H]1C | 26 | . | -18
O=C(C1CC1)N1CC(=O)N2[C@H](CO)[C@@H](c3ccc(C#CCc4ccccc4)cc3)[C@@H]2C1 | . | -26 | -88*
Cc1noc(C)c1S(=O)(=O)N(C)C[C@H]1OCCCC[C@H](C)Oc2ccc(NC(=O)Nc3ccc(C(F)(F)F)cc3)cc2C(=O)N([C@H](C)CO)C[C@@H]1C | 102* | 1 | -10
C[C@H]1CCCCO[C@H](CN(C)Cc2ccc3c(c2)OCO3)[C@@H](C)CN([C@@H](C)CO)C(=O)c2cc(NS(=O)(=O)c3ccc(F)cc3)ccc2O1 | 58 | . | -39
CCS(=O)(=O)Nc1ccc2c(c1)C(=O)N(C)C[C@H](OC)[C@@H](C)CN(C(=O)C1CCC1)[C@H](C)CO2 | -49 | -2 | 5
N#C[C@H]1[C@@H](c2ccccc2-c2ccc(F)cc2)[C@@H](CO)N1C(=O)NC1CCCCC1 | . | 7 | 61
COc1cccc(S(=O)(=O)N[C@@H]2CC[C@H](CCNC(=O)Cc3ccncc3)O[C@H]2CO)c1 | -15 | 8 | 4
Cc1ccc(-c2ccc([C@@H]3[C@H]4CN(C(=O)Nc5cccc(F)c5)CC(=O)N4[C@H]3CO)cc2)cc1 | . | 24 | -13
Cc1ccc(S(=O)(=O)N2CC[C@@H]3[C@@H](CO)N(C)c4ccc(-c5cccc(C#N)c5)cc4[C@@H]32)cc1 | 93 | -1 | -7
N#C[C@H]1[C@H](c2ccc(C#CC3CCCCC3)cc2)[C@H](CO)N1C(=O)Nc1ccc(F)cc1 | . | 53 | -26
C[C@H]1CN([C@@H](C)CO)S(=O)(=O)c2ccc(Br)cc2O[C@H]1CN(C)C(=O)C1CCCCC1 | 17 | 14 | -22
C[C@@H]1CCCCO[C@@H](CN(C)S(=O)(=O)c2ccc(F)cc2)[C@@H](C)CN([C@@H](C)CO)C(=O)c2cc(NC(=O)Cc3ccccc3)ccc2O1 | 63 | . | -74
CC(C)NC(=O)N1[C@H](C#N)[C@H](c2ccc(C#CC3CCCCC3)cc2)[C@@H]1CO | 93 | -5 | -81*
C[C@@H]1CN([C@H](C)CO)S(=O)(=O)c2ccc(-c3ccncc3)cc2O[C@@H]1CN(C)S(=O)(=O)c1ccccc1F | . | 4 | -30
CC(=O)N1CCCCN2[C@@H](CO)[C@@H](c3ccc(-c4ccncc4)cc3)[C@@H]2C1 | 54 | -7 | 19
COc1ccc(NC(=O)Nc2ccc3c(c2)C(=O)N([C@H](C)CO)C[C@@H](C)[C@@H](CN(C)S(=O)(=O)c2ccc(F)cc2)OCCCC[C@@H](C)O3)cc1 | 96 | -7 | -81*
C[C@H](CO)N1C[C@H](C)[C@H](CN(C)Cc2ccc(C(=O)Nc3ccccc3N)cc2)Oc2ccc(NC(=O)C3CCCCC3)cc2CC1=O | 84 | 4 | -84*
Cc1noc(C)c1NC(=O)Nc1ccc2c(c1)C(=O)N([C@@H](C)CO)C[C@H](C)[C@@H](CN(C)C(=O)c1ccccc1)OCCCC[C@@H](C)O2 | 25 | -9 | -33
COc1ccc(NC(=O)N(C)C[C@H]2OCCCC[C@H](C)Oc3ccc(NC(=O)c4ccccc4)cc3C(=O)N([C@@H](C)CO)C[C@H]2C)cc1 | . | -3 | -89*
C[C@H](O)C#Cc1ccc([C@H]2[C@H]3CN(C(=O)c4ccc(F)cc4)CCCCN3[C@H]2CO)cc1 | 27 | -3 | 5
COc1ccc(NC(=O)Nc2ccc3c(c2)C(=O)N([C@H](C)CO)C[C@H](C)[C@@H](CN(C)C(=O)Nc2ccc(F)cc2)OCCCC[C@H](C)O3)cc1 | 72 | -4 | -40
Cc1noc(C)c1NC(=O)N(C)C[C@@H]1Oc2c(NC(=O)c3ccncc3)cccc2C(=O)N([C@H](C)CO)C[C@H]1C | -124 | . | 21
O=C(c1ccccc1)N1CC(=O)N2[C@H](CO)[C@H](c3ccc(-c4ccccc4)cc3)[C@@H]2C1 | . | 33 | -28
COc1cccc(S(=O)(=O)N(C)C[C@@H]2Oc3ncc(-c4cccc(C(=O)N(C)C)c4)cc3C(=O)N([C@@H](C)CO)C[C@H]2C)c1 | 8 | -4 | -65
COc1ccc2c3c([nH]c2c1)[C@H](CO)N(Cc1ccccc1F)CC31CN(C(=O)C2CCC2)C1 | . | -1 | -93*
SMILES | Tcruzi prolif | C diff HTS | Pf Dd2 growth
Cc1ccc(S(=O)(=O)Nc2ccc3c(c2)C(=O)N([C@@H](C)CO)C[C@H](C)[C@@H](CN(C)S(=O)(=O)c2ccc(Cl)cc2)OCCCC[C@H](C)O3)cc1 | 83 | -10 | -86*
COCC(=O)Nc1ccc2c(c1)C(=O)N(C)[C@H]1CC[C@@H](CC(=O)NCCc3ccncc3)O[C@@H]1CO2 | 1 | 0 | -4
C[C@@H]1CCCCO[C@@H](CN(C)S(=O)(=O)c2ccc(F)cc2)[C@H](C)CN([C@H](C)CO)C(=O)c2cc(NS(=O)(=O)c3ccc(F)cc3)ccc2O1 | 86 | -1 | -48
COc1ccc2c3c([nH]c2c1)[C@H](CO)N(C(=O)Nc1ccc(F)cc1)CC31CCN(C(=O)Cc2ccncc2)CC1 | . | -1 | -84*
COc1ccc(C#Cc2ccc3c(c2)O[C@@H](CN(C)S(=O)(=O)c2ccccc2F)[C@H](C)CN([C@@H](C)CO)S3(=O)=O)cc1 | . | 0 | -82*
CCCNC(=O)C[C@@H]1C[C@H]2c3cc(NS(C)(=O)=O)ccc3O[C@H]2[C@@H](CO)O1 | -56 | -2 | 14
CCCC#Cc1ccc2c(c1)[C@H]1[C@H](CCN1Cc1ccccc1F)[C@@H](CO)N2 | . | 14 | -83*
CO[C@H]1CN(C)C(=O)c2ccc(NC(=O)C3CC3)cc2OC[C@H](C)N(C(=O)c2cnccn2)C[C@@H]1C | -21 | 2 | 26
COCC#Cc1ccc([C@@H]2[C@H]3CN(C(=O)COC)CCCCN3[C@H]2CO)cc1 | 25 | -11 | 55
C[C@@H]1CN([C@H](C)CO)C(=O)c2cccc(NS(=O)(=O)c3ccccc3)c2O[C@H]1CN(C)Cc1ccc(-c2ccccc2)cc1 | -87 | . | -91*
CC(C)C#Cc1ccc2c(c1)O[C@H](CN(C)Cc1ccccn1)[C@H](C)CN([C@@H](C)CO)S2(=O)=O | 74 | 26 | -74
C[C@@H]1CN([C@H](C)CO)C(=O)c2cc(C#CCc3ccccc3)cnc2O[C@H]1CN(C)C(=O)C1CCC1 | 67 | 2 | -87*
C[C@H]1CN([C@@H](C)CO)C(=O)c2cc(-c3cccnc3)cnc2O[C@H]1CN(C)Cc1ccccc1 | -4 | . | 44
COc1ccc2c3c(n(C)c2c1)[C@@H](CO)N(C(=O)Nc1ccc(F)cc1)CC31CN(Cc2ccccc2F)C1 | . | -21 | -88*
C[C@@H]1CN([C@H](C)CO)C(=O)c2cc(NC(=O)c3ccccc3)ccc2O[C@@H](C)CCCCO[C@H]1CN(C)C(=O)Nc1ccc(C(F)(F)F)cc1 | 71 | -4 | -18
CCCNC(=O)Nc1ccc2c(c1)C(=O)N(C)C[C@H](OC)[C@@H](C)CN(Cc1ccccc1)[C@H](C)CO2 | 29 | . | .
CC(C)C#Cc1cnc2c(c1)C(=O)N([C@H](C)CO)C[C@H](C)[C@H](CN(C)C(=O)c1cnccn1)O2 | 52 | 2 | 14

From PubChem
